The results in this text go back to the supplement of paper PMC10849652.

The full data set covers some 7,900 targets. This sample favours those with a hit. About 0.6% of all pairs of compound and target were hits. A number with no mark means an inactive call.

Chain of UniProt O00329 (O00329 whole entry, looked up): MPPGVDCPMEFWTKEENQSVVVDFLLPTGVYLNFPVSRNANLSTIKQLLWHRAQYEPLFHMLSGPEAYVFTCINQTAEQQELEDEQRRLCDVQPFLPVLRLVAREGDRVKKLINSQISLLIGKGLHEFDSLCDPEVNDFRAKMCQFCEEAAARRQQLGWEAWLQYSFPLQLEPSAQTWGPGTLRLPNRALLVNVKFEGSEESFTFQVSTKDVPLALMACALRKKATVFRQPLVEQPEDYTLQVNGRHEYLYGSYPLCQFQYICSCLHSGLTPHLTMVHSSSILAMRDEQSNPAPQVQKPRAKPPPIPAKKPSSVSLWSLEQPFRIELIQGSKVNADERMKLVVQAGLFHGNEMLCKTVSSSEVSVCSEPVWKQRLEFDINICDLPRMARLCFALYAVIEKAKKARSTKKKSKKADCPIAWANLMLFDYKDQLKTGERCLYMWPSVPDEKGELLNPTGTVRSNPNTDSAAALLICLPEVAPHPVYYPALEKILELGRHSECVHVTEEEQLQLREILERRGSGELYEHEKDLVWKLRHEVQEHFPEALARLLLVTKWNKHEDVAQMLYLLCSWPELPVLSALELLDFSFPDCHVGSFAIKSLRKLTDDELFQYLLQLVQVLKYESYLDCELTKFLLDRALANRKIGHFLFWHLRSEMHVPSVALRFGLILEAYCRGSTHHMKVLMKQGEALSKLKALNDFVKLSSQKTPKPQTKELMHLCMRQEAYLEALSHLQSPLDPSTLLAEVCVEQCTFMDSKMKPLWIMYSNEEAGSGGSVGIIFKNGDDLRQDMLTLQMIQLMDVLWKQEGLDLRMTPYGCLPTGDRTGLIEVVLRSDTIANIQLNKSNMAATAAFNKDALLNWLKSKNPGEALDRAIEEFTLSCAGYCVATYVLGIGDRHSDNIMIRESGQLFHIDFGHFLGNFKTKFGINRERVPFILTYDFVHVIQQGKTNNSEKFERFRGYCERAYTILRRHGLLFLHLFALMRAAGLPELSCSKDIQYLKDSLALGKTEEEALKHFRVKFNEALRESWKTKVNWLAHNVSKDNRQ
Chain of UniProt P07205 (P07205 whole entry, looked up): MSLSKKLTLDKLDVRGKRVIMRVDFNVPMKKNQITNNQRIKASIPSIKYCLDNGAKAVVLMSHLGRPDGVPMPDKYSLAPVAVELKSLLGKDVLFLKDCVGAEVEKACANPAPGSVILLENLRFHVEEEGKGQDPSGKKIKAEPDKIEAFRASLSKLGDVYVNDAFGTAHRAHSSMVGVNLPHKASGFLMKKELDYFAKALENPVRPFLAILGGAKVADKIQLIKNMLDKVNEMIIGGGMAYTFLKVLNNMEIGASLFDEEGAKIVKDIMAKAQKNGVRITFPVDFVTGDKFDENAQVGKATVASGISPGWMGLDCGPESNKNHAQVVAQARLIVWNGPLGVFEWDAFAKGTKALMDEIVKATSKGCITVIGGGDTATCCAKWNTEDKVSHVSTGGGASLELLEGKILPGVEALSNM
Chain of UniProt Q2TAL8 (Q2TAL8 whole entry, looked up): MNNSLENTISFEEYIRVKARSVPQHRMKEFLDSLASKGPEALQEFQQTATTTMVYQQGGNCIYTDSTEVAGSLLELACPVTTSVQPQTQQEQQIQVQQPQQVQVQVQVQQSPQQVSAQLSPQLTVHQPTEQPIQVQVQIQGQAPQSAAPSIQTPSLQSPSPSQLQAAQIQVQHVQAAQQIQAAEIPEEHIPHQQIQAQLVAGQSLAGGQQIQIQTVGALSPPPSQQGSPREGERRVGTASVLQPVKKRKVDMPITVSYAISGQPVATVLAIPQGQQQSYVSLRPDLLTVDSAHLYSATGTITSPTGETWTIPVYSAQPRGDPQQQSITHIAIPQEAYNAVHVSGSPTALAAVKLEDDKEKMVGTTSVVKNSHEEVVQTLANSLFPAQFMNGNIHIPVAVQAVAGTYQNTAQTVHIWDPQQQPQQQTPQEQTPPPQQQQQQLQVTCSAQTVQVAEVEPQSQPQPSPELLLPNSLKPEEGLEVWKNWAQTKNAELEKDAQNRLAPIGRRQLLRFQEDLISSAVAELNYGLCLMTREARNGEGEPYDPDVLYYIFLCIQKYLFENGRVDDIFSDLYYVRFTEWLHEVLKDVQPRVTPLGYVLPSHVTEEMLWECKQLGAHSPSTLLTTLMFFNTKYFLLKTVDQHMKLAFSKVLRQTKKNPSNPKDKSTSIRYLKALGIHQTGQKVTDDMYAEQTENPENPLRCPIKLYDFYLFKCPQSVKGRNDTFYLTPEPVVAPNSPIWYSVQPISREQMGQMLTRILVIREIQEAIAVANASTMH
Chain of UniProt Q15172 (Q15172 whole entry, looked up): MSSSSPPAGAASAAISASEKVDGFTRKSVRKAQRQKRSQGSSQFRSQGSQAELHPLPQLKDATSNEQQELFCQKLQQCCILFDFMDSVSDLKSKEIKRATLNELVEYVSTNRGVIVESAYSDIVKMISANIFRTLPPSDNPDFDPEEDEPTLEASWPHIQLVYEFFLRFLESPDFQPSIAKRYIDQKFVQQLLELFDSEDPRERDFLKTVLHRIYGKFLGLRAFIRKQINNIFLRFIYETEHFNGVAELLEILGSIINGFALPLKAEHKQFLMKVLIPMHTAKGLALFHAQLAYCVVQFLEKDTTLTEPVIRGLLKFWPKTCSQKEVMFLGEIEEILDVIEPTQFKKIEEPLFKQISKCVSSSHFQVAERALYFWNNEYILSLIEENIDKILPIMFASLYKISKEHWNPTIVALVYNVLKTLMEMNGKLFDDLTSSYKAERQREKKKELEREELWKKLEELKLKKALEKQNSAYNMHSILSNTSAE
Chain of UniProt Q15121 (Q15121 whole entry, looked up): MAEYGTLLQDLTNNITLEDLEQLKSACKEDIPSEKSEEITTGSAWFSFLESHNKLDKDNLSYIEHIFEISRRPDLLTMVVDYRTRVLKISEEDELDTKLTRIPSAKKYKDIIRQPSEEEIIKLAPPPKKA
Chain of UniProt P28065 (P28065 whole entry, looked up): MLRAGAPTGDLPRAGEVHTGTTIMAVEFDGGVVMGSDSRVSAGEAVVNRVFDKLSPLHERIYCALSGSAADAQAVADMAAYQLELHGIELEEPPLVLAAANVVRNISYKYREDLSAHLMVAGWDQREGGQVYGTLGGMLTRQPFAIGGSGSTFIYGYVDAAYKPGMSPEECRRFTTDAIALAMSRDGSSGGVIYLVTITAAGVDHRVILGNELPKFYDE
Chain of UniProt Q9P2B2 (Q9P2B2 whole entry, looked up): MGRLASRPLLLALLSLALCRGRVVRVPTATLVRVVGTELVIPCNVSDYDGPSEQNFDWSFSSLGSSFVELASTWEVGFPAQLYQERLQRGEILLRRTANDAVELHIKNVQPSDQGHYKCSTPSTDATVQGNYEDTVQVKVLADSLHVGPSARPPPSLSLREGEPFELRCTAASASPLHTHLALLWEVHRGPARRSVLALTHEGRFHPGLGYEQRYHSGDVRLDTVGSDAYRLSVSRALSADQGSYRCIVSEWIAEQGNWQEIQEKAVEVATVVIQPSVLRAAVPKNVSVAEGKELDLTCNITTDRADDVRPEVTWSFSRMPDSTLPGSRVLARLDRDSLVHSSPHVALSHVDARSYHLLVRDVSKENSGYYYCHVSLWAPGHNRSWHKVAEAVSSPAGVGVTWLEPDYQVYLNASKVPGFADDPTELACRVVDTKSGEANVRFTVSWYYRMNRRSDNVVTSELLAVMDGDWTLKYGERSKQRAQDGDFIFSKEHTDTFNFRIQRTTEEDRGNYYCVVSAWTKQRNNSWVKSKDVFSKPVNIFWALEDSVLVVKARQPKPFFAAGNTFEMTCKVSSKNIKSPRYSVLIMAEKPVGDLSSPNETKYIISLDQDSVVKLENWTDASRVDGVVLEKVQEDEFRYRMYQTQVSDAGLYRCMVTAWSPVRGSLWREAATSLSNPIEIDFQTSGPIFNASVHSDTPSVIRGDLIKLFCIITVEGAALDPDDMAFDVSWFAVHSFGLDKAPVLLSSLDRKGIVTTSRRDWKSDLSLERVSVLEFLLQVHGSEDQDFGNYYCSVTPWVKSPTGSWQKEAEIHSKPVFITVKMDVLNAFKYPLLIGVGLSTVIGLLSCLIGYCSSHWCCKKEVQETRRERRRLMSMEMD
Chain of UniProt Q9NR22 (Q9NR22 whole entry, looked up): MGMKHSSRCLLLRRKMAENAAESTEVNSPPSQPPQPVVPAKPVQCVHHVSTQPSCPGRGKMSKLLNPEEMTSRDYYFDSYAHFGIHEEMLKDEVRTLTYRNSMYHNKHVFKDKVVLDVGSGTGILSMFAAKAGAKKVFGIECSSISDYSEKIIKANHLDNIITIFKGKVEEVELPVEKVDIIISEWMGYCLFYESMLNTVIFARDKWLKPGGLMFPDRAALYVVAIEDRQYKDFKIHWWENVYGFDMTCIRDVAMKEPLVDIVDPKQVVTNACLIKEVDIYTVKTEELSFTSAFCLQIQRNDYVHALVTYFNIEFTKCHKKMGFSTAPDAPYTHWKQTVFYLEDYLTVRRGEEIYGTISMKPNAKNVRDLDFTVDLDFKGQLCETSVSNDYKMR
Chain of UniProt Q14442 (Q14442 whole entry, looked up): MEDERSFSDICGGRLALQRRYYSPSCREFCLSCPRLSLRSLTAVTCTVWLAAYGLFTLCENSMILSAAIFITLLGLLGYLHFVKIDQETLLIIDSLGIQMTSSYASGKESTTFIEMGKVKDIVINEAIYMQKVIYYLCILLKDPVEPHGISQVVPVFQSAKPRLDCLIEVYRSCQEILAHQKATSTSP
Chain of UniProt Q99541 (Q99541 whole entry, looked up): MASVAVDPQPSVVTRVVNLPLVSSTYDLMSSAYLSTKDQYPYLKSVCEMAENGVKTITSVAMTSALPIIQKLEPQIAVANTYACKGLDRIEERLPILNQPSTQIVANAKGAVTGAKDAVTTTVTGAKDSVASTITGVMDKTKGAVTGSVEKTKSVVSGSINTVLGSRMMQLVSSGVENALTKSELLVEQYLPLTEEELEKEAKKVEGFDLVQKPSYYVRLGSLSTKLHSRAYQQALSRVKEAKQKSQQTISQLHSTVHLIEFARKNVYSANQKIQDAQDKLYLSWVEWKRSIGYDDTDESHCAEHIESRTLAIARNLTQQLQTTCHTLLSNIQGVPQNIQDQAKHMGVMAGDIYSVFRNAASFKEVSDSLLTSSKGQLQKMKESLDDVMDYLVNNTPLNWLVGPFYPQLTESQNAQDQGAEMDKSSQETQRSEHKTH

Compound in this test: COC(=O)N[C@@H](C)CNc1nccc(-c2cn(C(C)C)nc2-c2cc(Cl)cc(NS(C)(=O)=O)c2F)n1 [encorafenib]
Briefly: log2 fold change, soluble protein after heating vs DMSO (PISA); higher = thermal stabilisation; K562 cells, 10 uM, 30 min; active = over 0.2 and 3.5 SD of the protein, either way, in both replicates (recomputed). A digest of the protocol: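 K562 cells at 2×10^6 cells/mL were given 10 μM compound for 30 min. Aliquots then went through 3 min of heating across 48°C-58°C, were pooled, and were extracted in PBS with 0.5% NP-40 at 4°C, and the supernatant after 21,000xg for 90 min was quantified by TMTpro 16plex LC-MS/MS with channel sums equalised. Thermal stability relative to control samples, from duplicates, is given as log2 fold change.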
With PKM isoform 2 (UniProt P14618), the log2 fold change was -0.09.
For PDIK1L (UniProt Q8N165), the log2 fold change was -0.022.
In the case of POLR2C (UniProt P19387), the log2 fold change is 0.002.
The same measure for PSD3 (UniProt Q9NYI0): 0.003.
Then POLB (UniProt P06746), with 0.031; and PPP2R5A (UniProt Q15172), with 0.063; and POMK (UniProt Q9H5K3), with 0.089.
For PRKAG1 isoform 3 (UniProt P54619), the log2 fold change is 0.026.
The same measure for PSMB9 (UniProt P28065): -0.22.
Turning to PTGFRN (UniProt Q9P2B2), the log2 fold change was -0.004.
As to PGK2 (UniProt P07205), the log2 fold change is -0.056.
Regarding PIGH (UniProt Q14442), the log2 fold change was -0.068.
Then PTP4A2 (UniProt Q12974), with 0.008; and PNN (UniProt Q9H307), with -0.174.
The same measure for PPP2R5B (UniProt Q15173): 0.07.
On to PLIN2 (UniProt Q99541), for which the log2 fold change was 0.002.
PCNX1 (UniProt Q96RV3): the log2 fold change is 0.085.
In the case of PNPLA4 (UniProt P41247), the log2 fold change was -0.343.
With POGZ (UniProt Q7Z3K3), the log2 fold change was -0.02.
The same measure for PRMT3 (UniProt O60678): 0.061; for PEX16 isoform 2 (UniProt Q9Y5Y5): 0.001; for PIK3CD (UniProt O00329): -0.019.
With PTEN isoform 2 (UniProt P60484), the log2 fold change was 0.015.
Regarding PPP1R12C (UniProt Q9BZL4), the log2 fold change is -0.013.
For POLR2M (UniProt Q6EEV4), the log2 fold change is -0.047.
Then PSMB4 (UniProt P28070), with 0.011; and PDPK1 (UniProt O15530), with 0.041; and PHKA1 (UniProt P46020), with -0.295.
In the case of POLR2E (UniProt P19388), the log2 fold change was 0.025.
As to PRMT8 (UniProt Q9NR22), the log2 fold change is 0.01.
For PRKAR2A (UniProt P13861), the log2 fold change was 0.017.
Take PHC3 isoform 7 (UniProt Q8NDX5): the log2 fold change is 0.154.
Take PATL1 (UniProt Q86TB9): the log2 fold change was 0.155.
The same measure for PARP1 (UniProt P09874): 0.079; for PHLDB1 isoform 2 (UniProt Q86UU1): 0.089.
Then QRICH1 (UniProt Q2TAL8), with 0.097.
With PEA15 isoform 2 (UniProt Q15121), the log2 fold change was 0.035.
